Screening results: PubChem, National Center for Advancing Translational Sciences (NCATS)
ELG1 DNA repair: qHTS screen for small molecules that inhibit ELG1-dependent DNA repair in human embryonic kidney (HEK293T) cells expressing luciferase-tagged ELG1. HEK293T ELG1-luciferase reporter, luminescence, 16 h; DNA damage induced by 5-fluorouridine. Potency, µM (titrated, usually from 46.1 µM), without a hit: at the top dose activity change, negative = inhibition, usual class: inhibitors. 330,000 tested, 2.3% active. AID 504467, 2011; note: potency is the fitted concentration of half-maximal effect; nearly all actives have a fitted effect of over 55% in size
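Reporter activity after DNA damage by 5-fluorouridine is monitored. Compound-treated cells incubate 16 hr at 37 °C, then ONE-Glo is added for 30 min before luminescence reading.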
TDP1 cell noCPT: qHTS for Inhibitors of human tyrosyl-DNA phosphodiesterase 1 (TDP1): qHTS in cells in absence of CPT | DT40 Tdp1-/- hTDP1 cells, no CPT, ATP luminescence, 48 h | Potency, µM (titrated, usually from 46.2 µM), for the others: top-dose activity change, negative = growth inhibition, hits mostly inhibitors | 420,000 tested, 15% active; note: potency is the fitted concentration of half-maximal effect; nearly all actives have a fitted effect of over 55% in size
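Cells were dispensed at 400 per well, compounds added by pin tool, plates incubated ≥48 hr at 37 °C, then CellTiter-Glo added for 30 min at room temperature before luminescence reading. Line: DT40 Tdp1-/- complemented with hTDP1; camptothecin omitted.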
IL1B secr inh: qHTS for Inhibitors of Inflammasome Signaling: IL-1-beta AlphaLISA Primary Screen | THP-1 LPS/ATP IL-1B secretion, AlphaLISA, 16 h; stronger effect = lower value | activity change, % at 57.5 µM | 360,000 tested, 4.7% active | AID 743279, 2014; in the data active = activity change below about -50%; inconclusive = mostly about -30% to -49%
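THP-1 cells pretreated 1 hr with compounds (up to 57.5 uM final), then stimulated with LPS (250 ng/mL final) plus ATP (1.25 mM final); secreted IL-1B measured by AlphaLISA after 16 hr, decreased signal indicating inhibition.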
TDP1 cell CPT: qHTS for Inhibitors of human tyrosyl-DNA phosphodiesterase 1 (TDP1): qHTS in cells in presence of CPT. chicken DT40 Tdp1-/-;hTDP1 cells + 20 nM CPT, ATP luminescence, 48 h. Potency, µM (titrated, usually from 46.2 µM), for the others: top-dose activity change, negative = growth inhibition, usual class: inhibitors. 420,000 tested, 12% active. AID 686979, 2013; note: potency is the fitted concentration of half-maximal effect; nearly all actives have a fitted effect of over 55% in size
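Cell growth measured by CellTiter-Glo luminescence after a minimum 48 h, 37 C compound exposure with 20 nM CPT in Tdp1-knockout DT40 cells stably expressing hTDP1, seeded 400/well; qHTS titration format.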
RORgamma inh: qHTS for inhibitors of ROR gamma transcriptional activity; Potency, µM (highest dose often 53.6 µM), inactives show top-dose activity change, negative = inhibition, usual class: inhibitors; 310,000 tested, 5.4% active; Drosophila S2 Gal4-RORgamma UAS-luciferase reporter, 20 h; AID 2551, 2010; note: potency is the fitted concentration of half-maximal effect; nearly all actives have a fitted effect of over 60% in size
Target sequence (P51450 whole entry, looked up, the tested form may be a part): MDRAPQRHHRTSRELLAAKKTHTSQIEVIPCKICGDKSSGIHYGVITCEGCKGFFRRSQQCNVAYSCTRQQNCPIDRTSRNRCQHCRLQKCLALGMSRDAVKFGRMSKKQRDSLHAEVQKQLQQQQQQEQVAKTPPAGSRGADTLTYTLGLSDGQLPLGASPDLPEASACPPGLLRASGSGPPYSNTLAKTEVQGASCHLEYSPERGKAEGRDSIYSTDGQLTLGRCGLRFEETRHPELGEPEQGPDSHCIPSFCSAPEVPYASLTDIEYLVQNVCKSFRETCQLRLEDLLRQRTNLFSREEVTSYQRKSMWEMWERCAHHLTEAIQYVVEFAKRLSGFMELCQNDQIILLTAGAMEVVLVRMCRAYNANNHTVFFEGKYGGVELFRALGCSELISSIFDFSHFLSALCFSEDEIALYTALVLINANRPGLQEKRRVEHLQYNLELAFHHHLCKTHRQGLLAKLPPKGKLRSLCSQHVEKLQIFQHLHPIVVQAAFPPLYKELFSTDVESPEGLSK
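Using a luciferase readout, inhibitors were identified by reduced reporter activity in Drosophila cells coexpressing a copper-inducible Gal4–ROR gamma fusion and UAS-driven Photinus luciferase, incubated 20 hr after 700 uM copper sulfate.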
VP16 counter: VP16 counterscreen qHTS for inhibitors of ROR gamma transcriptional activity. Drosophila S2 Gal4-VP16 UAS-luciferase, luminescence, 20 h. Potency, µM (titrated, usually from 53.6 µM), without a hit: top-dose activity, negative = inhibition, most hits filed as inhibitors. 310,000 tested, 3.5% active. AID 2546, 2010;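 note: Gal4-VP16 expression switched on by copper sulfate through the metallothionein promoter; potency is the fitted concentration of half-maximal effect; nearly all actives have a fitted effect of over 50% in size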
* marks the source's active call; other numbers are inactive results; [ ] = another dose, or the depositor's remark. Sampled rows, rich in hits. Any-hit rate of the full collection: about 21%. Unless noted, calls come from the whole dose curve; as a rule, active = well fitted curve in the direction sought with a large enough effect; inconclusive = small, poorly fitted or top-dose-only effect, or another doubt; inactive = no such curve, though single readings can be large; an effect the other way counts as inactive or inconclusive. % is set by controls: 0 for no effect and ±100 for the full control effect.

Results for COc1ccc(CNC(=O)c2cc3c(=O)n(Cc4cccnc4)ccc3nc2C)cc1 ?
TDP1 cell noCPT: -0.1%; TDP1 cell CPT: 9.9%

How did Cc1ccc(S(=O)(=O)N(C)C[C@@H]2OCc3cn(nn3)CCCC(=O)N([C@H](C)CO)C[C@H]2C)cc1 do in these assays?
TDP1 cell noCPT: -0.4%; IL1B secr inh: 5.6; TDP1 cell CPT: -25.1%

Results for COc1ccc(C(=O)COC(=O)C2COc3ccccc3O2)c(OC)c1 (stereo not given) ?
TDP1 cell noCPT: 2.0%; IL1B secr inh: 11.5; TDP1 cell CPT: inconclusive

Results for CCOc1cc(-c2ccc(OC(=O)c3ccccc3F)cc2)cc(=O)c2c(C)oc(C)c12 ?
TDP1 cell noCPT: 13µM*; TDP1 cell CPT: 13µM*

What do the screens show for `COc1cc(Cl)c(C)cc1Nc1c2c(nc3ccccc13)CCC2`?
TDP1 cell noCPT: 1.46µM*; TDP1 cell CPT: 2.06µM*

How did COc1ccc(C#Cc2c(-c3ccsc3)oc3ccc(N4CCOCC4)cc23)cc1 do in these assays?
TDP1 cell noCPT: -20.2%; IL1B secr inh: -8.3; TDP1 cell CPT: inconclusive

Results for Cc1cc(N/N=C/c2ccccc2Cl)nc(NCc2ccccc2)n1 ?
ELG1 DNA repair: inconclusive; TDP1 cell noCPT: 4.11µM*; IL1B secr inh: -68.0*; TDP1 cell CPT: 4.61µM*; RORgamma inh: inconclusive; VP16 counter: inconclusive

Results for CCCCN1C(=O)C(CC(=O)NCCCN(C)C)CC(C(=O)N(C)C)=C1C (stereo not given) ?
TDP1 cell noCPT: -5.6%; IL1B secr inh: 6.0; TDP1 cell CPT: 0.9%

Results for COC(=O)N/N=C/c1cn(Cc2ccc(F)cc2)c2ccccc12 ?
ELG1 DNA repair: 0.0%; TDP1 cell noCPT: inconclusive; IL1B secr inh: -23.6; TDP1 cell CPT: -28.5%; RORgamma inh: 45.2%; VP16 counter: 2.6%

How did Cc1ccc(-n2nc3c(N4CCC(C(=O)NCCc5cccs5)CC4)nnc(C)c3c2C)cc1 do in these assays?
ELG1 DNA repair: inconclusive; TDP1 cell noCPT: 29.1µM*; IL1B secr inh: -3.5; TDP1 cell CPT: 25.9µM*; RORgamma inh: -39.8%; VP16 counter: inconclusive

Results for CC(=O)Nc1cccc(-c2cc(NC(C)=O)c3ncc(-c4ccc(C(C)=O)cc4)n3c2)c1 ?
TDP1 cell noCPT: 7.31µM*; IL1B secr inh: 0.0; TDP1 cell CPT: 5.17µM*

What do the screens show for `Cc1ccc(CCNC(=O)c2cccc(Nc3nc4ccccc4nc3-n3nc(C)cc3C)c2)cc1`?
TDP1 cell noCPT: inconclusive; TDP1 cell CPT: -25.0%

Results for CCCc1cc(C(=O)Nc2c(C)n(C)n(-c3ccccc3)c2=O)no1 ?
ELG1 DNA repair: 6.2%; TDP1 cell noCPT: -8.8%; IL1B secr inh: 13.2; TDP1 cell CPT: 10.1%; RORgamma inh: 39.6%; VP16 counter: -11.3%

Results for CCOC(=O)C1=C(Cc2ccc(C)cc2)C(=O)c2ccccc2C1=O ?
ELG1 DNA repair: inconclusive; RORgamma inh: 11.2µM*; VP16 counter: inconclusive

How did COc1ccc(CNCCC(c2ccc(F)cc2)c2ccc(OC)cc2)cc1 (stereo not given) do in these assays?
ELG1 DNA repair: 1.0%; TDP1 cell noCPT: 10.3µM*; TDP1 cell CPT: 11.6µM*; RORgamma inh: -43.5%; VP16 counter: -29.7%

How did CN(C)c1ccc(-c2ccnc3c2CC(C)(C(=O)NCCc2ccccc2)O3)cc1 (stereo not given) do in these assays?
TDP1 cell noCPT: inconclusive; IL1B secr inh: -17.9; TDP1 cell CPT: 29.1µM*

Results for CC(=O)Nc1cc(-c2cccc(N)c2)cn2c(-c3ccccc3)cnc12 ?
TDP1 cell noCPT: inconclusive; IL1B secr inh: -3.7; TDP1 cell CPT: 18.4µM*

How did COc1ccccc1-c1cc(N(C)Cc2ccco2)ncn1 do in these assays?
TDP1 cell noCPT: -33.0%; TDP1 cell CPT: -50.4%; RORgamma inh: -1.8%; VP16 counter: -12.8%

What do the screens show for `Cc1oc2cc(O)ccc2c(=O)c1-c1cnn(-c2ccccc2)c1`?
ELG1 DNA repair: 17.1%; TDP1 cell noCPT: inconclusive; IL1B secr inh: 13.0; TDP1 cell CPT: -25.3%; RORgamma inh: inconclusive; VP16 counter: -3.1%

How did Cc1ccc(OCCCCNC(C)c2ccccc2)c(C)c1 (stereo not given) do in these assays?
ELG1 DNA repair: -9.1%; TDP1 cell noCPT: inconclusive; IL1B secr inh: -91.1*; TDP1 cell CPT: inconclusive; RORgamma inh: 27.3%[1.91 µM]; VP16 counter: -2.7%

How did COc1cccc(NS(=O)(=O)c2ccc3c(c2)N(C(C)=O)CCS3)c1 do in these assays?
ELG1 DNA repair: 2.2%; TDP1 cell noCPT: inconclusive; IL1B secr inh: 13.2; TDP1 cell CPT: inconclusive; RORgamma inh: inconclusive; VP16 counter: -20.1%

How did COc1cc(Nc2c3c(nc4ccccc24)CCCC3)cc(OC)c1OC do in these assays?
ELG1 DNA repair: inconclusive; TDP1 cell noCPT: inconclusive; IL1B secr inh: inconclusive; TDP1 cell CPT: inconclusive; RORgamma inh: 11.2µM*; VP16 counter: 9.3%

What do the screens show for `COc1cccc2c1cc1c(=O)n(CC(=O)NCc3ccc(N(C)C)cc3)nc(C)n12`?
TDP1 cell noCPT: -10.4%; TDP1 cell CPT: 0.8%

Results for CCSc1nnc2c(n1)OC(C)(C)Nc1ccccc1-2 ?
ELG1 DNA repair: inconclusive; TDP1 cell noCPT: inconclusive; IL1B secr inh: 19.9; TDP1 cell CPT: -22.3%; RORgamma inh: inconclusive; VP16 counter: -5.7%

What do the screens show for `O=C(CCc1nc2cccnc2n1-c1ccccc1)Nc1ccc(Cl)c(Cl)c1`?
TDP1 cell noCPT: 18.4µM*; TDP1 cell CPT: inconclusive
